An excerpt weighted towards active compounds, which were near 5.3% of everything screened.
12-hLO inh: qHTS Assay for Inhibitors of 12-hLO (12-human lipoxygenase). Polyunsaturated fatty acid lipoxygenase ALOX12 (Homo sapiens), P18054. purified 12-hLO, xylenol orange hydroperoxide absorbance. Potency, µM (highest dose often 57.1 µM), for inactives: top-dose activity change, negative = inhibition, usual class: inhibitors. hit rate 0.12% among 150,000. AID 1452, 2008; note: potency is the fitted concentration of half-maximal effect; nearly all actives have a fitted effect of over 55% in size
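Purified human 12hLO (150 nM), preincubated 15 min with compound, then 40 uM arachidonic acid for 30 min, room temperature, Hepes pH 7.0 with 0.01% Triton X-100. Hydroperoxide detected by ferrous iron/xylenol orange; 573/405 nm absorbance ratio gives reaction progress.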
IMPase Li inh: qHTS Assay for Identifying the Cell-Membrane Permeable IMPase Inhibitors: Potentiation with Lithium. CHO-M1 cells, IP1 TR-FRET (IP-One), carbachol + lithium. Potency, µM (doses to about 59.4 µM), for the others: at the top dose activity, negative = IMPase inhibition, usual class: inhibitors. hit rate 0.35% among 210,000;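 note: IP1 builds up when IMPase is blocked and the TR-FRET signal falls; potency is the fitted concentration of half-maximal effect; plate controls were basal vehicle for no effect and high inhibitor control for full effect; nearly all actives have a fitted effect of over 50% in size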
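CHO-M1, 2000 cells/well, 16–30 h culture; cpd + low Li+, 30 min 37C; lysis with d2-IP1/Eu-anti-IP1 Ab, 10 min RT; TR-FRET 665/620 ratio and 620 channel; AC50 via Hill.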
IMPase cell inh: qHTS Assay for Identifying the Cell-Membrane Permeable IMPase Inhibitors; Inositol monophosphatase 1 (Rattus norvegicus), P97697; CHO-M1 cells, IP1 accumulation, HTRF TR-FRET ratio; inhibition (IP1 accumulation), % at 46.1 µM; 120,000 tested, under 10 active; AID 901, 2007; active = well fitted curve in the direction sought with a large enough effect in the signal ratio, not every such curve was filed as active; inconclusive = small, poorly fitted or top-dose-only effect, or a change in a side signal; inactive = no such curve, though single readings can be large or run the other way; the % refers to the signal ratio;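 note: cells stimulated with carbachol in lithium chloride buffer; plate controls were DMSO basal wells for no effect and reference inhibitor wells for full effect; higher means more IMPase inhibition seen as more IP1 and lower FRET ratio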
Target sequence (P97697 whole entry, looked up): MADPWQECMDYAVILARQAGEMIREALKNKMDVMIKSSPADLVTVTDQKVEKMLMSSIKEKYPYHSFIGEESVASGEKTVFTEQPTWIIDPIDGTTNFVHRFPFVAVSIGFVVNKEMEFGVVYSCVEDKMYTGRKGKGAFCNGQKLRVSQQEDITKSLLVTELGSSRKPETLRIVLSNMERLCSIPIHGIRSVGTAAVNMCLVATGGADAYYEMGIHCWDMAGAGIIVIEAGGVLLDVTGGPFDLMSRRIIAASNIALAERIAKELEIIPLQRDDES
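CHO-M1 cells (CHO stably expressing M1 receptor), compound up to 46 uM final, stimulated with carbachol (50 uM as added) in buffer with 50mM LiCl, pH 7.4, 30 min at 37C. Cytosolic IP1 read by TR-FRET; AC50 from Hill fits.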
ALOX15B inhib: qHTS Assay for Inhibitors of 15-hLO-2 (15-human lipoxygenase 2); Potency, µM (series often up to 57.1 µM), for inactives: at the highest dose activity change, negative = inhibition, most hits filed as inhibitors; hit rate 0.56% among 110,000; purified 15hLO-2, xylenol orange hydroperoxide absorbance; note: potency is the fitted concentration of half-maximal effect; nearly all actives have a fitted effect of over 60% in size
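Enzyme 50 nM, AA 45 uM, 25 mM Hepes pH 7.5 + 0.01% Triton X-100; cpd preinc 15 min RT, rxn 90 min RT; stop/detect with 200 uM XO + 300 uM Fe(II) in 50 mM H2SO4, 30 min; A573/A405.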
PNC assembly inh: High Content Assay for Compounds that inhibit the Assembly of the Perinucleolar Compartment; PC3M PTB-GFP, PNC prevalence imaging, 16 h; hits give low values; activity change (PNC), negative = inhibition, % at 10 µM; hit rate 3.1% among 140,000;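 active = readout at or below -70, meaning at least 70% loss of cells showing the perinucleolar compartment, a nuclear body marking cancer cells; inconclusive = readout between -30 and a set limit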;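 note: plate controls were DMSO wells for no effect and camptothecin positive control wells for full effect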
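Read-out is percentage of cells bearing a perinucleolar compartment, from automated 20x imaging of fixed, Hoechst-stained PC3M PTB-GFP cells. Cells were seeded 4 h, then exposed 16 h to compound (23 nl of library stock) in duplicate plates.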
HPGD inh: qHTS Assay for Inhibitors of HPGD (15-Hydroxyprostaglandin Dehydrogenase); purified HPGD, NADH fluorescence kinetic, PGE2 substrate; Potency, µM, for inactives: top-dose activity change, negative = inhibition, usual class: inhibitors; hit rate 4.3% among 150,000; AID 894, 2007; active = well fitted inhibition curve with a large enough effect, not every such curve was filed as active; inconclusive = small, poorly fitted or top-dose-only effect, or another doubt; inactive = no such curve, though single readings can be large or run the other way; note: potency is the fitted concentration of half-maximal effect
Target sequence (P15428 whole entry, looked up): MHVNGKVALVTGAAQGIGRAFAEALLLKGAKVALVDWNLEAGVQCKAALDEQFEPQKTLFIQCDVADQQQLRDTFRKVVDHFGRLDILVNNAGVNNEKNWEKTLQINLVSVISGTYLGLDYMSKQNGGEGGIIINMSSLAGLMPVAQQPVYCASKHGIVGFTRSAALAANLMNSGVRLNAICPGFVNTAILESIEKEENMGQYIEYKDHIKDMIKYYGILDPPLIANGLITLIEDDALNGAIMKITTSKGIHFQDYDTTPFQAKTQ
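20 nM HPGD preincubated 15 min at room temperature with compound in 50 mM Tris-HCl pH 8, 0.01% Tween 20. Started with 1 mM NAD+ and 30 uM prostaglandin E2; NADH fluorescence (360/450 nm) read 5 times over 30-s intervals, last minus first.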
Starred values were filed as active, the others as inactive; u = inconclusive; x = not tested or not shown; [ ] = remark or other dose. Unless noted, calls come from the whole dose curve; as a rule, active = well fitted curve in the direction sought with a large enough effect; inconclusive = small, poorly fitted or top-dose-only effect, or another doubt; inactive = no such curve, though single readings can be large; an effect the other way counts as inactive or inconclusive. Unless noted, % is set by controls: 0 for no effect and ±100 for the full control effect.

SMILES	12-hLO inh	IMPase Li inh	IMPase cell inh	ALOX15B inhib	PNC assembly inh	HPGD inh
CC1CCCCN1C(=O)c1ccc(COc2ccc([N+](=O)[O-])cc2)o1 (stereo not drawn)	1%	14%	x	x	u	22µM*
CC(=O)Nc1ccc(SCC(=O)Nc2cc(C(C)(C)C)nn2-c2ccccc2)cc1	-1%	25%	x	x	-115*	-10%
COc1ccc(/C=C2/SC(=O)N(CCC(=O)Nc3ccc(C)cc3)C2=O)cc1OC	-5%	314%	-5	x	3	-6%
Cc1ccc2c(CC(=O)OCc3csc(C)n3)coc2c1	-5%	4%	-1	x	-100*	-10%
O=C(CSc1nccn1-c1cccc(Cl)c1)NC1CCCC1	-3%	1%[38.3 µM]	12	-2%	-21	16µM*
COCC(=O)N(CCc1ccc(OC)c(OC)c1)Cc1cc2cc(C)ccc2nc1Cl	x	5%	x	x	x	x
CS(=O)(=O)N(CC(=O)N1CCCCC1)c1sc2c(c1C#N)CCCC2	-4%	-4%[38.3 µM]	2	0%	2	4%
CC1CCC(C(C)C)C(OP(=O)(c2ccc(N(C)C)cc2)C(O)c2cccnc2)C1 (stereo not drawn)	-1%	-2%	x	x	-114*	-2%
CC(C)(C)c1csc(NC(=O)Cn2cnc3ccccc3c2=O)n1	-1%	22%[38.3 µM]	4	8%[2.29 µM]	-25	20µM*
COCCNC(=O)c1csc2c1CCCC2	-3%	-5%[38.3 µM]	4	4%	u	16µM*
C=CCNC(=O)c1ccccc1NC(=O)c1cccc2ccccc12	-2%	27%[38.3 µM]	-1	-5%	u	-19%
O=C(CN1CCN(c2ccc(F)cc2)CC1)Nc1nnc(-c2ccccc2)s1	0%	11µM*	2	-2%	u	-8%
O=C(Nc1cccc2ncccc12)c1cccnc1	8%	13%	-11	5%	17	-10%
Cc1ccc(NC(=S)N(Cc2ccco2)C2CCN(C(C)C)CC2)cc1	-1%	1%	3	x	-16	-4%
CCOc1ccccc1NC(=O)c1c(NC(=O)COc2ccccc2)sc2c1CCCCC2	x	x	-1	x	x	x
Cc1cccc(OCCn2nc(C(=O)O)c3ccccc3c2=O)c1	-8%	41%[38.3 µM]	-3	1%	-27	28µM*
O=C(O)c1n[nH]c2c1CCCC2	-3%	19%[38.3 µM]	-17	6%	20	0%
Cc1ccc(C)c(NS(=O)(=O)c2ccc(NC(=O)c3ccco3)cc2)c1	-4%	10%	-2	x	-100*	-7%
Cc1cc(C)c2c(N)c(C(=O)NCc3ccco3)sc2n1	3%	1%	-5	x	-98*	u
O=C(CSc1ncnc2c1oc1ccccc12)OCc1ccccc1	-10%	-6%[38.3 µM]	-1	0%	21	u
COC(=O)N[C@H](CC(C)=O)c1ccccc1	-3%	-4%	x	x	-99*	-8%
O=C(CCCOc1ccccc1)NCC1CCCO1 (stereo not drawn)	3%	-7%[38.3 µM]	4	20%	-18	13µM*
CCC(=O)N1CCN(c2ccc(NC(=O)c3ccc(Br)o3)cc2)CC1	2%	-1%	x	x	-94*	-5%
Cc1cc(Cl)ccc1OCC(=O)NC1CCCC1	-1%	-8%[38.3 µM]	10	-8%	6	14µM*
Cc1ccc(-c2noc(CSc3nnnn3C3CCCCC3)n2)cc1	-14%	30%[38.3 µM]	5	3%	-17	-13%
COc1ccc(-c2cc(C(=O)N3CCN(Cc4ccccc4)CC3)no2)cc1OC	5%	22%[38.3 µM]	-2	5%	u	-29%

Screening results: PubChem BioAssay, National Center for Advancing Translational Sciences (NCATS)
